Screen size: about 2,100 compounds; about 300 (14%) were called active. About 2% were inconclusive and are not listed.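 How the source made its calls: active means every replicate test run called active, with the signal falling and half-maximal concentration within twice the top valid dose; inconclusive means the replicate test runs disagree in their calls; inactive means every test run inactive, including effects in the opposite direction.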 The list is a sample of the results. Potency and affinity values are given separately.
Assay: inhibitors of PGC1a acetylation in cells, dose response, cell-based, cherry-picked samples (AID 720514);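 further: 0% = neutral control wells and -100% = positive control wells; actives lower the acetylation signal so they count as inhibitors of PGC1a acetylation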
Conditions: U2OS PGC1a acetylation, AlphaLISA, overnight; series mostly up to 19.5 µM; activity change, negative = inhibition: at the top concentration

Row | Structure (SMILES) | activity change, negative = inhibition
1 | N#Cc1ccc(Oc2cccnc2)cc1C#N | 106% (inactive)
2 | COc1ccc(NC(=O)C(=O)NCCC2CCCCN2S(=O)(=O)c2cccs2)cc1 (configuration not stated) | 27.4% (inactive)
3 | COc1ccccc1-c1ccc2c(c1)C(C)(Cc1ccc(OC(F)(F)F)cc1)C(=O)N2 (configuration not stated) | 41.4% (inactive)
4 | O=C1Nc2cc(S(=O)(=O)N3CCCC3)ccc2N2CCCC12 (configuration not stated) | 63.7% (inactive)
5 | Cc1cc(N2CCC(C(N)=O)CC2)nc(-c2ccccc2)n1 | 43.1% (inactive)
6 | COc1ccc(CNc2ccc(-c3ccc(OC)cc3)nn2)cc1 | 105% (inactive)
7 | CCOC(=O)C1=C[C@@H](C(C)C)N(S(=O)(=O)c2ccc(C)cc2)[C@H]1c1ccc(C(F)(F)F)cc1 | 111% (inactive)
8 | COc1ccc(C(C)(O)c2nc(-c3ccc(S(C)(=O)=O)cc3)cs2)cc1 (configuration not stated) | 112% (inactive)
9 | CCOC(=O)CC(S(=O)(=O)c1ccccc1)S(=O)(=O)c1ccccc1 | 105% (inactive)
10 | COc1ccc(CCNCc2ccc(-c3ccccc3)cc2)cc1OC | 36.3% (inactive)
11 | O=C1C=C(c2cc3ccccc3s2)CCC1 | 155% (inactive)
12 | O=C(c1cccs1)N1CCN(c2nnc(-c3ccccc3)c3ccccc23)CC1 | 84.9% (inactive)
13 | N=c1n(CCN2CCCC2)c2ccccc2n1CC(O)c1ccc(Cl)c(Cl)c1 (configuration not stated) | 54.5% (inactive)
14 | O=C(c1ccco1)N1CCN(c2nnc(-c3ccccc3)c3ccccc23)CC1 | 55.7% (inactive)
15 | Cc1cccc2cc(CN(Cc3ccc(F)cc3)Cc3nnnn3C3CCCC3)c(=O)[nH]c12 | 39.1% (inactive)
16 | Oc1ccc(C[C@@H]2CNCCN2CCC23CC4CC(CC(C4)C2)C3)cc1 | 47.7% [at 10 µM] (inactive)
17 | CCn1nc(C)c(CN2CCc3c([nH]c4ccccc34)C2C(C)(C)C)c1C (configuration not stated) | 81.8% (inactive)
18 | CCOC(=O)C1(Cc2ccccc2)CCN(Cc2cccc(OC)c2O)CC1 | 118% (inactive)
19 | Cc1cc(C)c2c(-n3cccc3)c(C(=O)NNS(=O)(=O)c3ccccc3)sc2n1 | 99.1% (inactive)
20 | Cc1cccc(S(=O)(=O)N(C)C[C@@H]2OCc3cn(nn3)CCCC(=O)N([C@H](C)CO)C[C@H]2C)c1 | 7.15% (inactive)
21 | C[C@H]1CN([C@@H](C)CO)C(=O)CCCn2cc(nn2)CO[C@H]1CN(C)S(=O)(=O)c1ccc(Cl)cc1 | 24.9% [at 21 µM] (inactive)
22 | CC(=O)CCS(=O)(=O)c1ccc(C)c(C)c1 | 117% (inactive)
23 | O=C(C[C@@H]1C[C@@H]2c3cc(NC(=O)Nc4ccccc4F)ccc3O[C@@H]2[C@@H](CO)O1)NCc1ccc(Oc2ccccc2)cc1 | 31.4% (inactive)
24 | COC(=O)C[C@@H]1C[C@H]2c3cc(NC(=O)Nc4ccc(C(F)(F)F)cc4)ccc3O[C@H]2[C@H](CO)O1 | 90.3% (inactive)
25 | COc1ccc(CC(CC(=O)O)C(=O)Nc2ccc(OC)cc2)cc1 (configuration not stated) | 32.5% (inactive)
26 | COc1ccc(CCNC(=O)COc2ccc(S(=O)(=O)N3CCCC3)cc2)cc1 | 40.7% (inactive)
27 | CCn1c(SC/C=C/c2ccccc2)nnc1-c1cccs1 | 41.8% (inactive)

— PubChem BioAssay AID720514 (Broad Institute, 2013)
